Assay outcomes (PubChem BioAssay)
TRHR ag: agonists of human TRH receptor; P34981; TRHR cells, calcium flux fluo-8, FDSS agonist mode; activation, % at 2 µM; 360,000 compounds, 0.18% hits; AID 493084; also: 0% is about no effect
Target sequence (P34981 whole entry, looked up): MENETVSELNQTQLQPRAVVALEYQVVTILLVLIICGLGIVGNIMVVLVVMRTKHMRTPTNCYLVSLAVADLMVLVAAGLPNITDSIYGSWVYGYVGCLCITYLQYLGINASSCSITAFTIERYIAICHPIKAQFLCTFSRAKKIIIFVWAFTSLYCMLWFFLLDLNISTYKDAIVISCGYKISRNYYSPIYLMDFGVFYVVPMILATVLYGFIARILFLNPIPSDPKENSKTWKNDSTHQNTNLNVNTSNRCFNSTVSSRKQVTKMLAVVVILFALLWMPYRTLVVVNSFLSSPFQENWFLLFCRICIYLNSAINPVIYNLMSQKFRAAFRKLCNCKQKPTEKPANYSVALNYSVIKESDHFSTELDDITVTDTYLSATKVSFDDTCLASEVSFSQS
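Fluo-8-loaded TRHR cells; 10 s baseline, compound added, kinetic Ca2+ fluorescence read 1/s, agonist mode.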
TRHR enhancer: TRH receptor (human) allosteric enhancement; P34981; TRHR cells, fluo-8 calcium fluorescence, EC20 TRH enhancement; enhancement, % at 2 µM; 360,000 compounds, 0.66% hits; AID 493056; in the data active = enhancement above about 30%; also: 0% is about no effect
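Enhancer read-out: after compound pinning and an initial kinetic agonist-mode read, an EC20 of TRH (10 nM final) was injected and fluo-8 calcium signal (Ex 480/Em 530) followed at 1 s/cycle for 100 cycles in TRHR-expressing cells.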
D1 PAM: human D1 dopamine receptor positive modulation | P21728 | HEK293 TREx D1 cells, calcium flux, dopamine EC20 potentiation | potentiation, % at 10 µM | 360,000 compounds, 0.036% hits | AID 504651; in the data active = potentiation above about 30%; also: 0% is about no effect
D1 ag: activates the human D1 dopamine receptor; P21728; HEK293 T-REx D1 cells, calcium flux, agonist mode; activation, % at 2 µM; 360,000 compounds, 1% hits; also: 0% is about no effect
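Tetracycline-induced HEK293 TREx D1 cells, force-coupled to calcium signalling, were dye-loaded with a no-wash calcium kit. Compound was pin-added after a 10 s baseline. Fluorescence was read kinetically at 1 cycle/s for 180 s, with calcium rises flagged as agonism.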
D1 antagonist: blocks dopamine activation of the human D1 receptor; 360,000 compounds, 3.2% hits; P21728; HEK293 TREx D1 cells, calcium flux, dopamine EC80; stronger effect = lower value; activity change, negative = inhibition, % at 10 µM; in the data active = activity change below about -30%; also: % is scaled to controls: 0 for no effect and ±100 for the full control effect
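HEK293 T-REx cells expressing inducible, force-coupled D1 receptor; no-wash Ca dye, 30–90 min RT. Cmpd → 180 s read at 1 Hz → EC80 DA → 180 s read.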
Starred values were filed as active, the others as inactive; nt = not tested or not shown. Rows were chosen to be rich in hits. Some 4.6% of all compounds tested hit in one or more screens of this group. Rule as the data show it, unless noted: active = activation above about 30%; inactive = the rest.

SMILES	TRHR ag	TRHR enhancer	D1 PAM	D1 ag	D1 antagonist
CCC(C)NC(=O)c1ccccc1NC(=O)CN1C(=O)c2cccc3cccc1c23 (stereo unspecified)	0.0	3.5	1.6	-0.1	-1.2
CCCCn1c(N)c(Br)c(=O)[nH]c1=O	-0.1	-1.7	-4.2	6.3	1.4
CCOC(=O)C1CCN(C(=O)Cc2c(C(=O)O)n(CC)c3ccccc23)CC1	0.6	2.6	-4.7	0.7	-86.7*
CCOC(=O)c1ccc(NC(=O)c2nc(S(=O)(=O)Cc3ccccc3)ncc2Cl)cc1	0.2	-9.9	-7.7	0.8	-45.2*
Cc1ccc(OCCCCNC2CCCC(C)C2C)c(C)c1 (stereo unspecified)	0.6	5.5	-0.1	42.2*	22.1
CC(=O)Nc1ccc(S(=O)(=O)Nc2cccc(N(C)S(C)(=O)=O)c2)cc1	-0.3	14.8	-4.7	0.9	-25.9
CCOC(=O)c1sc(NC(=O)/C=C/c2ccc(OCC)cc2)c(C(=O)OCC)c1C	0.5	0.2	-2.1	3.7	-7.3
COC(=O)c1ccc(COc2cc(O)c3c(c2)OC(C)(C)CC3=O)cc1	-0.4	3.4	6.0	18.1	-34.7*
O=C(Nc1nc(-c2ccccc2)cs1)c1ccccc1NS(=O)(=O)c1ccc(F)cc1	4.5	13.4	-6.0	14.8	-48.3*
CCC(C(=O)Nc1cccc(Cl)c1C)n1nc(C)c2sc3ccccc3c2c1=O (stereo unspecified)	0.7	-0.7	-0.5	-0.3	-10.1
CN(c1cccc(NC(=O)c2ccc(Cl)c(S(=O)(=O)Nc3ccccc3)c2)c1)S(C)(=O)=O	-1.5	-3.0	4.2	4.8	-41.9*
O=C(Cn1nnc(-c2ccc(Cl)cc2)n1)NC1CCN(Cc2ccccc2)CC1	-0.4	-2.2	-10.0	37.2*	-59.5*
COc1cc(C(=O)Nc2ccc(-c3cc(C(F)(F)F)nn3-c3ccccc3)cc2)cc(OC)c1OC	2.5	-1.1	-3.9	0.9	-8.4
CCCN(C(=O)COc1cc(=O)n(CC)c2ccccc12)c1ccc(C(C)C)cc1	3.0	-7.1	-1.4	0.8	1.3
CCN(CC)C(=O)CC(c1ccc2c(c1)OCO2)c1c(OC)cc(OC)c2ccc(=O)oc12 (stereo unspecified)	-0.4	-0.9	-6.1	0.5	-37.7*
Cc1ccc(Oc2ccc(NC(=O)c3ccco3)cc2)cc1	-1.8	4.3	-11.2	19.2	-46.5*
O=C(NCCc1ccccc1)C(=O)NCC(c1cccnc1)N1CCN(c2ccc(F)cc2)CC1 (stereo unspecified)	-0.9	0.6	1.4	32.8*	3.7
Cc1nn(-c2ccccc2)c(-n2cccc2)c1C(=O)NCCCN1CCN(c2ccccc2F)CC1	-1.1	3.8	-4.5	0.6	-33.2*
O=[N+]([O-])c1cccc(NC(=S)NCc2ccncc2)c1	-1.0	2.5	-3.7	7.5	-39.8*
NC(=Nc1ccc(Br)cc1)c1ccccc1	19.2	-14.8	-0.3	44.7*	-38.7*
O=C(C1COc2ccccc2O1)N1CCN(S(=O)(=O)c2cc(F)ccc2F)CC1 (stereo unspecified)	0.2	-2.5	1.6	1.4	-15.9
O=C1/C(=C\c2ccc(O)c(O)c2)SC(=S)N1Cc1ccccc1	-0.9	-1.6	4.8	77.5*	-4.1
COc1ccc(Br)cc1CN(C)CC(=O)Nc1ccccc1Cl	0.2	-5.6	-1.6	4.5	-8.0
Cc1ccc(N(CC(=O)Nc2ccc(Br)c(C)c2)S(=O)(=O)c2cccs2)cc1	1.3	-0.2	-2.8	2.8	-51.8*
N#CC1=C(N)Oc2n[nH]c(-c3ccccn3)c2C1c1c(F)cccc1Cl (stereo unspecified)	-1.0	-8.9	-6.6	1.8	-31.2*
SMILES	TRHR ag	TRHR enhancer	D1 PAM	D1 ag	D1 antagonist
CCOc1ccc(C2CC(c3c(O)c4ccccc4oc3=O)=NN2c2ccccc2)cc1OC (stereo unspecified)	23.8	-0.6	-0.1	35.7*	1.1
Cc1onc(-c2ccccc2)c1C(=O)Nc1ccc(S(=O)(=O)Nc2nccs2)cc1	0.3	-4.3	-4.5	1.0	-40.2*
CC(C)Oc1ccc(CNC(=O)CN2C(=O)CCn3nc(-c4cn(C)c5ccccc45)cc32)cc1	-0.9	1.3	-3.7	0.5	16.9
COc1ccc(CCNC(=O)COC(=O)CSc2ccc([N+](=O)[O-])cc2)cc1OC	3.1	-6.7	-9.4	6.2	-45.1*
Cc1cc(CSC(=N)N)c(CSC(=N)N)cc1C	0.8	-22.8	-2.9	2.1	-94.9*
CCOP(=O)(OCC)c1nc(-c2ccc(Cl)cc2Cl)oc1N1CCCCC1	0.9	4.7	-0.1	7.4	0.9
COc1ccc(-c2ccc3c(N)c(C(=O)Nc4cccc(C)c4)sc3n2)cc1	1.3	1.6	-2.0	5.4	-3.9
COc1ccc(CNS(=O)(=O)c2ccc(F)c(C(=O)Nc3ccccc3OC)c2)cc1	-1.2	-4.1	-6.8	2.5	-36.8*
NC(=O)c1c(NC(=O)c2noc3c2CCCC3)sc2c1CCCC2	-0.6	10.0	1.9	-3.2	8.2
Cc1ccc(NC(=O)c2cc(N3C(=O)C4CC=CCC4C3=O)ccc2N2CCOCC2)cc1Cl (stereo unspecified)	1.4	38.6*	-0.1	1.0	7.4
CCC(=O)Nc1ccc(C(=O)Nc2ccc(Br)cc2F)cc1	1.6	40.5*	-1.1	3.1	0.7
CCc1ccc(CNC(=O)c2ccc3c(c2)c(C)c(C)n3Cc2ccccc2)cc1	0.6	-2.9	-4.8	2.7	-2.1
COc1ccc(CCNC(=O)c2c(C)nn(-c3ccc(F)cc3)c2-n2cccc2)c(OC)c1OC	-0.8	4.7	-0.8	4.3	-1.6
O=C(Nc1ccc(CN2CCCCC2)cc1)c1cccc(F)c1	1.2	-2.6	-8.3	2.8	9.3
O=C(Nc1c[nH]c(=O)[nH]c1=O)c1ccccc1Cl	0.2	30.4*	-1.7	1.2	3.5
CCCc1cc(=O)oc2cc(C)cc(OCC(=O)N3CCC(C(=O)O)CC3)c12	-0.4	1.5	-3.1	0.9	-64.3*
CC(C)Cc1ccc(C(C)C(N)=NCCc2ccccc2)cc1 (stereo unspecified)	3.5	-6.2	-8.0	30.3*	19.5
CC(Sc1nnc(-c2cccnc2)n1N)C(=O)N1CCOCC1 (stereo unspecified)	0.1	-3.7	10.6	3.0	-1.4
CC1=NN2C(=N)/C(=C\c3cc(C)n(-c4ccccc4)c3C)C(=O)N=C2S1	-0.8	-7.3	-8.1	3.8	-1.4
Nc1nc(-c2ccccn2)nc(N)c1Cc1ccc(Cl)cc1Cl	1.9	4.4	51.5*	34.1*	304.7
Cn1nc(C(=O)NCCc2ccc(Cl)cc2)c2c1-c1ccccc1SC2	0.0	-1.7	-0.6	-2.0	-3.5
Cc1cc(C)c2c(=O)cc(C(=O)Nc3sc4c(c3C#N)CCCC4)oc2c1	-0.2	14.5	-1.1	10.2	1.3
CCc1nn(CC(=O)N2CCN(c3cccc(C)c3)C(C)C2)c(=O)c2cc3sccc3n12 (stereo unspecified)	-0.2	3.0	-3.5	2.8	5.6
O=C(COc1ccccc1Cl)NNC(=O)c1cc(S(=O)(=O)N2CCOCC2)ccc1N1CCCC1	0.3	-7.0	-14.1	0.9	-32.0*
CCOC(=O)c1c(-c2ccccc2)csc1NC(=O)c1cc(-c2ccc(C)c(F)c2)on1	-0.9	-4.5	-2.6	0.9	-8.8
